Results taken from the supplement of paper PMC10515830.
Where a name gives a salt, the structure may show the parent alone.

Test system: Danio rerio larvae (5 dpf)
Assay: difference in startle response vs DMSO (percentage points); higher = stronger startle than DMSO
Settings: 10 µM; exposure time 6 h
Method in brief: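 In 96-well plates, 48 wild-type zebrafish larvae aged 5 dpf per compound received 100 µL egg water with library compound at 10 µM final for 6 h. Three hours into this, a 3-h programme of moving lines and 100 ms, 400Hz tones ran at 28.5 ℃ while plates were photographed every 6 s. Z-LaP Tracker scored the behaviours, and each is given as the compound mean minus the vehicle control mean in percentage points.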

Structure (SMILES)	difference in startle response
COc1nc(N)nc2c1ncn2[C@@H]1O[C@H](CO)[C@@H](O)[C@@H]1O [Nelarabine]	1.82
CC[C@]1(O)C[C@@H]2CN(CCc3c([nH]c4ccccc34)[C@@](C(=O)OC)(c3cc4c(cc3OC)N(C)[C@H]3[C@@](O)(C(=O)OC)[C@H](OC(C)=O)[C@]5(CC)C=CCN6CC[C@]43[C@@H]65)C2)C1 [Vinblastine (sulfate)]	-3.06
CN1CCC(=C2c3ccccc3CCn3c(C=O)cnc32)CC1 [Alcaftadine]	3.88
Cc1nnc(C(C)C)n1C1C[C@H]2CC[C@@H](C1)N2CC[C@H](NC(=O)C1CCC(F)(F)CC1)c1ccccc1 (stereo in doubt) [Maraviroc]	-3.97
C[C@]12C=CC(=O)N[C@@H]1CC[C@@H]1[C@@H]2CC[C@]2(C)[C@@H](C(=O)Nc3cc(C(F)(F)F)ccc3C(F)(F)F)CC[C@@H]12 [Dutasteride]	-0.713
CCC(=O)O[C@]1(C(=O)SCF)[C@H](C)C[C@H]2[C@@H]3C[C@H](F)C4=CC(=O)C=C[C@]4(C)[C@@]3(F)[C@@H](O)C[C@@]21C [Fluticasone Propionate]	-3.21
Nc1ccn([C@@H]2O[C@H](CO)[C@@H](O)C2(F)F)c(=O)n1 [Gemcitabine]	-0.373
CN(C)CCOC(c1ccccc1)c1ccccc1 [Diphenhydramine (hydrochloride)]	0.108
CO[C@H]1/C=C/O[C@@]2(C)Oc3c(C)c(O)c4c(O)c(c(/C=N/N5CCN(C)CC5)c(O)c4c3C2=O)NC(=O)/C(C)=C\C=C\[C@H](C)[C@H](O)[C@@H](C)[C@@H](O)[C@@H](C)[C@H](OC(C)=O)[C@@H]1C [Rifampicin]	2.9
